Pf growth 48h = inhibits P. falciparum growth in the first generation, 48 h. P. falciparum luciferase growth in erythrocytes, 48 h. AID 504832. actives 5.9% (n = 310,000). Potency, µM (highest dose often 28.7 µM), inactives show top-dose activity change, negative = inhibition, most hits filed as inhibitors; note: potency is the fitted concentration of half-maximal effect
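Parasite viability was followed by luminescence of a genomically integrated firefly luciferase. Cultures held 0.1% parasitemia at 2% hematocrit (final), incubated under 5% CO2 at 37 C.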
Pf growth 96h = inhibits malaria parasite growth, 96 h; P. falciparum luciferase reporter growth, 96 h; Potency, µM (highest dose often 28.7 µM), inactives show at the highest dose activity change, negative = inhibition, hits mostly inhibitors; actives 6.9% (n = 320,000); AID 504834; note: potency is the fitted concentration of half-maximal effect
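Cell-based qHTS: luciferase-tagged P. falciparum in erythrocytes (2% hematocrit, 0.05% parasitemia final) incubated with compounds for 96 hours, 37 C, 5% CO2; luciferase detection reagent then added and luminescence measured.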
HCMV inh = blocks human cytomegalovirus replication | actives 4.5% (n = 410,000) | activity change, negative = inhibition, % at 57.5 µM | HFF cells, HCMV-luciferase reporter, 72 h; active compounds read low; in the data active = activity change below about -60%; inconclusive = no clear call, values can overlap the other calls; inactive = above about -39%
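Screen run at 2 compound doses on HFFs infected with reporter HCMV, MOI 1 PFU/cell. Luciferase activity from cell lysates at 72 h post infection gave inhibition relative to buffer-only and Salinomycin wells.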
FBPA Giardia inh = blocks Giardia fructose-bisphosphate aldolase activity. purified Giardia FBPA. actives 0.71% (n = 290,000). Potency, µM (series often up to 59.6 µM), for inactives: top-dose activity, negative = inhibition, actives largely listed as inhibitors. AID 2451; note: potency is the fitted concentration of half-maximal effect; nearly all actives have a fitted effect of over 55% in size
Target sequence (A8B2U2 whole entry, looked up): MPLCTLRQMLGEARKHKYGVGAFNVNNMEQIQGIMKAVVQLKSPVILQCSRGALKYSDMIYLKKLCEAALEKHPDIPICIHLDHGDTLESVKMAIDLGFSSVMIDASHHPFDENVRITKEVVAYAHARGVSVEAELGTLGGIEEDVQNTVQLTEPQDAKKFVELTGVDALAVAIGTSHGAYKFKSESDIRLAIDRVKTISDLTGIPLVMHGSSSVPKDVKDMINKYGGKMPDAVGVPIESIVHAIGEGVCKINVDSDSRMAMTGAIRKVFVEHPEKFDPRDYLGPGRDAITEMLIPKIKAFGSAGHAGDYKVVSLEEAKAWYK
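40 nM FBPA preincubated 10 min at RT with compound (up to 57.5 uM final), then substrate plus GAPDH/TPI/NAD/arsenate coupling and diaphorase/resazurin added. Fluorescence read after 20 min at RT, 525/598 nm.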
Sm TGR inh = blocks Schistosoma mansoni thioredoxin glutathione reductase. Q962Y6. purified TGR, DTNB reduction, TNB absorbance 405 nm. Potency, µM (top dose mostly 114 µM), for inactives: at the highest dose activity change, negative = inhibition, most hits filed as inhibitors. actives 3% (n = 360,000). AID 485364; note: potency is the fitted concentration of half-maximal effect; nearly all actives have a fitted effect of over 60% in size
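TGR 20 nM + NADPH 100 uM (dispensed conc.), cpd preinc 15 min RT; start with NADPH (500 uM addition) then DTNB (15 mM addition). Kinetic TNB absorbance, 405 nm filter. Four-parameter Hill fit across titration.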
* hit, by the source's call; ? = inconclusive; · = no result shown; ! = not active in a repeat; [ ] = dose if it differs, or a comment. The list is not random: actives were taken first. Their share in the collection is about 14%. Unless noted, calls come from the whole dose curve; as a rule, active = well fitted curve in the direction sought with a large enough effect; inconclusive = small, poorly fitted or top-dose-only effect, or another doubt; inactive = no such curve, though single readings can be large; an effect the other way counts as inactive or inconclusive. % is set by controls: 0 for no effect and ±100 for the full control effect.

SMILES | Pf growth 48h | Pf growth 96h | HCMV inh | FBPA Giardia inh | Sm TGR inh
C=CCn1c(C)cc(C(=O)COC(=O)CCc2cc(OC)c(OC)c(OC)c2)c1C | · | · | -12 | · | ·
Cc1ccc(NC(=O)c2ccc(-n3c(C)nnc3C)cc2)cc1F | · | · | 5 | · | 3%
CCCN(Cc1nnc(-c2ccccc2Cl)o1)C(=O)c1cc([N+](=O)[O-])cc([N+](=O)[O-])c1 | ? | ? | -17 | -13% | -6%
COC(=O)C1=C(C)N(Cc2ccccc2)C(=NCCc2c[nH]c3ccccc23)N[C@H]1c1cccc(C(F)(F)F)c1 | ? | 13µM* | · | 1% | -23%
Cc1ccc(NC(=O)CN(C)C(=O)COC(=O)CCS(=O)(=O)c2ccc(C)cc2)cc1 | 5% | -24% | 16 | 8% | -9%
Cc1ccc(S(=O)(=O)CCC(=O)Nc2cc(Cl)ccc2-n2cncn2)cc1 | ? | -9% | -10 | · | 18µM*
Cc1ccccc1OCCC(=O)Nc1ccc(S(=O)(=O)N2CCCC2)cc1 | · | · | 20 | · | ·
CCc1ccc(Nc2nnc(-n3nc(C)cc3C)c3ccccc23)cc1 | · | · | 8 | · | -3%
Cc1ccccc1C(=O)NC(CC(C)C)C(=O)Nc1cccc(S(=O)(=O)N(C)C)c1 (centres undefined) | -22% | -10% | 7 | 5% | 1%
O=C(OCC(=O)c1ccc(Cl)s1)c1ccc(CO)cc1 | 130% | 80% | -13 | · | -1%
CCOC(=O)COc1nc(-c2ccco2)cc(-c2ccco2)c1C#N | -13% | 0% | -18 | -1% | 32µM*
Cc1ccccc1NC(=S)Nc1ccc(Br)cc1 | 14% | ? | -20 | 5% | -22%
COCC(C)NC(=O)CCSc1nc(-c2ccc(OC)cc2)cc(C(F)(F)F)n1 (centres undefined) | 5.2µM* | 9.3µM* | -9 | -4% | ?
COc1ccc(Nc2nc(NC(C)(C)C)nc(N3CCCC3)n2)c(OC)c1 | · | 4.7µM* | -89* | -8% | 8%
Cc1ccc(NC(=O)c2ncn(CC(=O)NCC(C)c3ccccc3)n2)cc1C (centres undefined) | · | · | 18 | · | ·
Cn1nnc(NC(=O)c2ccccc2)n1 | 32% | 13µM* | -24 | 4% | 0%
Cn1c(=O)n(Cc2ccccc2)c(=O)c2c1nc1n2CCCN1CCc1ccccc1 | · | 3.3µM* | -13 | -4% | -1%
Cc1ccc2occ(/C=N/NC(=O)c3ccccc3O)c(=O)c2c1 | 11% | 38% | -83* | 7% | 6%
CCn1c(COc2ccc(C)cc2)nnc1SCc1nc2ccccc2[nH]1 | ? | ? | -65* | 6% | 8%
O=C(O)c1ccc(Nc2cc(Cl)c3nonc3c2[N+](=O)[O-])cc1 | -26% | 17% | 3 | -13% | 0.32µM*
CC1C(=O)N2CCCc3cc(NC(=O)C4CC4)cc1c32 (centres undefined) | -5% | 24% | 4 | · | 0%
CCc1c(C2CC2)ncn1Cc1cccc(-c2ccccc2)c1 | · | · | -99* | · | ·
OC[C@@H]1CN(Cc2cccnc2)C[C@H](n2cnc3c(NC4CCCC4)ncnc32)O1 | · | · | -35 | · | ·
Cc1c(C(=O)N(CCc2ccccc2)Cc2ccccc2)cccc1[N+](=O)[O-] | ? | ? | 28 | -10% | -7%
O=C(O)Cc1sc(N/N=C\c2ccncc2)nc1-c1ccccc1 | ? | ? | 62 | 0% | 0.25µM*
SMILES | Pf growth 48h | Pf growth 96h | HCMV inh | FBPA Giardia inh | Sm TGR inh
Cc1cc([N+](=O)[O-])ccc1NC(=O)CN1C2CCC1CC(NC(=O)NC13CC4CC(CC(C4)C1)C3)C2 (centres undefined) | 10µM* | 23% | ? | -5% | 8%
CCN(CC)C(=O)c1ccc(-c2nnc(Nc3cccc(O)c3)c3ccccc23)cc1 | 2.9µM* | -13% | ? | 10% | -8%
COc1cccc(N2CCN(C(=O)c3cnc4c(-c5ccccc5)c(C)nn4c3C)CC2)c1 | · | · | -6 | · | 0%
CC(C)(C)c1ccc(C(=O)NCC(c2cccs2)S(=O)(=O)c2ccccc2)cc1 (centres undefined) | · | · | -6 | · | -4%
O=C(c1ccoc1)N1CCC2(CC1)Oc1ccc(Cl)cc1C(=O)C21CC(c2cccnc2)=NO1 (centres undefined) | ? | ? | 29 | -6% | -8%
Cc1ccc(S(=O)(=O)N(CCCc2c(C)nc[nH]c2=O)c2ccccc2)cc1 | · | · | -1 | · | ·
CCOC(=O)C1(C(=O)OCC)N=C(c2ccccc2)C=C1c1ccccc1 | · | · | -33 | · | ·
CCCCn1c(N)c(N(CCOC)C(=O)CSCc2ccccc2C)c(=O)[nH]c1=O | 23% | 55% | -97* | · | -13%
Cn1c(CSCc2ccccc2Cl)nnc1SCC(=O)Nc1nccs1 | ? | 12µM* | 1 | 31% | 8%
COc1cccc(C2=CC(c3ccc(OC)c(OC)c3OC)n3nnnc3N2)c1 (centres undefined) | 18% | 18% | -8 | ? | ?
Cc1cc(C)c(C)c(S(=O)(=O)N(C)CCc2ccccn2)c1C | · | · | -38 | · | ·
Cc1ccccc1NC(=O)c1ccc(F)c(S(=O)(=O)N2CCc3ccccc3C2)c1 | · | · | 10 | · | 4%
Cc1ncc(CO)c2c1Oc1nc(-c3ccccc3)nc(SCC(=O)Nc3cccc(O)c3)c1C2 | 9.3µM* | -3% | -3 | · | -13%
CN1C(=O)c2ccc(S(=O)(=O)c3ccc(C(=O)O)cc3)cc2C1=O | 17% | 30% | -13 | 12% | 0%
Oc1ccc(N=Cc2ccc(OCc3ccccc3)cc2)cc1 | ? | ? | -19 | 20µM* | 4µM*
CCOCCn1c(CC)nc2ccccc21 | 18% | -14% | -29 | 0% | 0%
O=C(NCC(c1ccco1)N1CCOCC1)c1cccc([N+](=O)[O-])c1 (centres undefined) | -30% | 0% | -6 | -1% | -7%
O=C(NCC(c1ccco1)N1CCOCC1)c1ccc([N+](=O)[O-])cc1 (centres undefined) | -5% | 4% | 0 | -2% | 4µM*
CC1(C)C(OC(=O)CCC(=O)O)CC[C@]2(C)C1CC[C@@]1(C)C2C(=O)C=C2[C@@H]3C[C@@](C)(C(=O)O)CC[C@]3(C)CCC21C (some centres undefined) | · | · | · | 27% | ·
COc1ccc(S(=O)(=O)N2CCC(C(=O)NCc3cccnc3)CC2)cc1Cl | 1% | 30% | ? | 6% | 3%
O=C(NCc1ccc2c(c1)OCO2)C1CCCN1C(=O)Nc1cccc(F)c1 (centres undefined) | ? | -1% | 32 | 4% | 3%
CC(=O)c1cccc(-n2c(CCC(=O)O)ccc2-c2cccs2)c1 | ? | ? | 40 | 8% | 5.6µM*
O=S(=O)(NC1c2cccc3cccc(c23)C1Sc1ncccn1)c1ccccc1 (centres undefined) | ? | ? | -35 | 3% | 7%
CCCn1c(SCC(=O)Nc2cccc(NC(C)=O)c2)nnc1C(C)C | 11% | 4.1µM* | -4 | -15% | 6%
C/C(CCN1CCc2nc(-c3ccccc3)c(-c3ccccc3)cc2C1)=N\O[C@@H](C)c1cn([C@H](CO)Cc2ccccc2)nn1 | ? | 13µM* | · | -3%[12.9 µM] | -19%
Cc1ccc2nc(N(CCCN(C)C)C(=O)c3sc4ccccc4c3Cl)sc2c1 | 33% | -15% | -78* | -6% | ?
O=C(C1CCCN(S(=O)(=O)c2cccc3nonc23)C1)N1CCN(c2cccc(Cl)c2)CC1 (centres undefined) | · | 7.4µM* | -65*! | -4% | 3%
CC(C)CC1NC(=O)c2cc3ccccc3cc2-n2c1nc1ccc(Cl)cc1c2=O (centres undefined) | · | · | -14 | · | ·

Screening data from PubChem BioAssay.
